Screen size: about 2,100 compounds; about 320 (15%) were called active. Not shown: some 52% with an inconclusive outcome. This is one part of the list. Unmarked numbers belong to inactive results. The call rests on the fitted dose curve; in most records, active means well fitted cell-killing curve with a large enough effect; inconclusive means small, poorly fitted or top-dose-only effect, or effect the other way; inactive means flat fitted curve, though single readings scatter.
assay: Viability Counterscreen for CMV-Luciferase Assay of Inhibitors of ATXN expression; conditions: HEK-293 CMV-luciferase cells viability, protease fluorescence, 24 h; activity change, negative = cytotoxicity: at the top concentration; further: nearly all actives have a fitted effect of over 55% in size
Procedure, shortened: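 HEK-293 cells stably expressing CMV-luciferase, treated 24 hr at 37 °C with compounds (several concentrations). Viability by Gly-Phe-AFC fluorescence (25 uM final, 30 min); reporter by SteadyGlo luminescence after 5 min.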
On the % scale 0 is the no-effect control and ±100 the full control effect; potency means the concentration at half of the fitted maximal effect.

| Structure (SMILES) | activity change, negative = cytotoxicity | Potency |
| --- | --- | --- |
| CC(C)(C)c1ccc(C(=O)N2CCCCCC2=O)cc1 | -17.4% [at 57.5 µM] | – |
| O=C(N/N=C/c1cc(Cl)ccc1O)c1cccnc1 | -5% | – |
| O=C(CNC(=O)c1ccccc1O)N/N=C/c1cc(Br)ccc1OC(=O)/C=C/c1ccco1 | 13% | – |
| OCCN1CCN(C2CCC(c3ccc(F)cc3)c3ccc(F)cc32)CC1 (stereo not drawn) | -5.95% [at 57.5 µM] | – |
| Cn1nnnc1Sc1ncnc2scc(-c3cccs3)c12 | – | 8.91 µM (active) |
| O=C(Nc1ccc(N2CCN(C(=O)c3ccccc3)CC2)c(Cl)c1)c1ccc(Br)o1 | -24.8% | – |
| COc1cc2nc(N(C)C)nc(N)c2cc1OC | – | 25.1 µM (active) |
| CC(C)Nc1nc(-c2ccccn2)nc(-c2ccccc2)c1C#N | -5.79% [at 57.5 µM] | – |
| CC(=O)NC(C)c1cc(Cl)c2cccnc2c1O (stereo not drawn) | -23.7% [at 57.5 µM] | – |
| CC1CCCN(S(=O)(=O)c2ccc(C(=O)Nc3nnc(-c4ccccc4Cl)o3)cc2)C1 (stereo not drawn) | -14% | – |
| COc1cccc(C(=O)Oc2c(CN3CCOCC3)cc(Cl)c3cccnc23)c1 | -9.7% [at 57.5 µM] | – |
| CC(C)(C)c1ccc(OCCn2nc(C(=O)O)c3ccccc3c2=O)cc1 | -4.92% [at 57.5 µM] | – |
| COc1ccccc1Cc1c(-c2ccco2)nc2c(C)cc(Br)cn12 | – | 8.91 µM (active) |
| C/C(=N\NC(=O)c1cccc2ccccc12)c1ccccn1 | – | 1.41 µM (active) |
| Cn1c(SCc2ccc(C(C)(C)C)cc2)nnc1C1COc2ccccc2O1 (stereo not drawn) | -14.2% | – |
| CCOC(=O)[C@H]1[C@H]2COc3ccc(OC)cc3[C@@H]2N2C(=O)c3cc(OC)c(OC)cc3NC(=O)[C@@]12C | -12.3% | – |
| Cc1[nH]c(=O)c(C(=O)/C=C/c2ccccc2)c2c1CCCC2 | – | 11.2 µM (active) |
| O=C(N/N=C\c1cc(Cl)ccc1O)c1ccc(S(=O)(=O)N2CCCCC2)cc1 | 9.18% | – |
| CC(=O)c1ccc(NC(=O)COC(=O)c2c3c(nc4ccccc24)/C(=C\c2cccs2)CCC3)cc1 | -7.02% [at 57.5 µM] | – |
| Cn1c(SCC(=O)Nc2cc(Cl)cc(Cl)c2)nnc1-c1ccc2nonc2c1 | -20.1% | – |
| Cn1c(CO)cnc1S(=O)(=O)Cc1ccc([N+](=O)[O-])cc1 | -1.7% [at 57.5 µM] | – |
| C/C(=N\NC(=O)C12CCC(C)(C(=O)O1)C2(C)C)c1ccccc1O (stereo not drawn) | -20.4% | – |
| Cc1ccc(-c2nc3ccc(Cl)cn3c2CC(C)(C)C)cc1 | 17.4% | – |
| NNC(=O)/C(=N/Nc1ccccc1)S(=O)(=O)c1ccc(Cl)cc1 | – | 10 µM (active) |
| CCn1c2ccccc2c2cc(NC(=O)COC(=O)c3ccccc3F)ccc21 | 9.03% | – |

| Structure (SMILES) | activity change, negative = cytotoxicity | Potency |
| --- | --- | --- |
| COc1ccc(Cl)cc1NC(=O)Nc1cccc([N+](=O)[O-])c1C | 2.88% | – |
| Oc1ccc(C[C@@H]2CNCCN2CCc2cc(C(F)(F)F)cc(C(F)(F)F)c2)cc1 | -23% | – |
| O=C(Nc1ccc(F)cc1)c1sccc1SCc1cccc(C(F)(F)F)c1 | -14.2% [at 57.5 µM] | – |
| S=C(NCCCN1CCOCC1)N1CCN(c2nc(-c3ccccc3)cs2)CC1 | -1.81% [at 57.5 µM] | – |
| Cc1nc2ccccc2n1-c1nc(-c2ccco2)cc(C(F)(F)F)n1 | – | 10 µM (active) |
| COCc1ccc(CN2CCC(C(=O)Nc3cccc(-c4cccc(Cl)c4)c3)CC2)o1 | – | 17.8 µM (active) |
| O=C(c1ccoc1)N1CCN(c2cc(-c3ccco3)nc3cc(-c4ccccc4)nn23)CC1 | -18.2% [at 57.5 µM] | – |
| O=C(Nc1ccc(N2CCN(C(=O)c3ccco3)CC2)c(Cl)c1)c1c(F)c(F)c(F)c(F)c1F | -27.5% [at 57.5 µM] | – |
| NS(=O)(=O)c1ccc(Nc2nc(-c3ccc(F)cc3)cs2)cc1 | -11.6% | – |
| CC1CC(C)CN(CCCNC(=O)c2cc3c(s2)-c2ccccc2OC3)C1 (stereo not drawn) | -13.8% | – |
| O=C(Oc1c(CN2CCOCC2)cc(Cl)c2cccnc12)c1cccs1 | 6.23% [at 57.5 µM] | – |
| COc1cccc(/C=N/NC(=O)c2cc(-c3ccccn3)nc3ccccc23)c1O | – | 2.82 µM (active) |
| CCn1c(C)nc2cc(C(=O)N/N=C(\C)c3ccc(OC)cc3O)ccc21 | -17.6% [at 57.5 µM] | – |
| COc1cccc(/C=N/n2c(N)c(S(=O)(=O)c3cccs3)c3nc4ccccc4nc32)c1OC | – | 14.1 µM (active) |
| Cc1noc2ncnc(N3CCN(c4cccc(Cl)c4)CC3)c12 | 7.33% [at 57.5 µM] | – |
| O=C(NNCc1ccccc1)c1ccccc1 | 1.33% [at 57.5 µM] | – |
| COc1ccc(CNC(=O)Nc2nc(C(N)Cc3ccc(Cl)cc3)cs2)cc1 (stereo not drawn) | – | 22.4 µM (active) |
| Cc1c(OCC(=O)NC2CC(C)(C)NC(C)(C)C2)ccc2c1oc(=O)c1ccccc12 | -15.9% | – |
| N#C/C(=C/c1ccc(Sc2nc3ccccc3[nH]2)o1)c1cccc(F)c1 | -26.5% | – |
| O=C(N/N=C/c1cc([N+](=O)[O-])ccc1O)c1c[nH]c2ccccc12 | – | 28.2 µM (active) |
| COC(=O)c1ccc(Oc2nc(NC(C)C)nc(N(C)C)n2)cc1 | -16.8% | – |
| Cn1c(CCc2nc3ccccc3[nH]2)nnc1SCC#N | 15.7% [at 57.5 µM] | – |
| Cc1[nH]n2c(=O)cc(C(C)(C)C)nc2c1-c1ccccc1 | – | 11.2 µM (active) |
| COc1ccccc1N(C)S(=O)(=O)c1ccc(C(=O)Nc2ccc(N3CCOCC3)cc2)cc1 | -29.3% [at 57.5 µM] | – |
| Cc1ccc(-c2cc(-c3ccccc3)nc(NN)n2)cc1 | -26.4% [at 57.5 µM] | – |

| Structure (SMILES) | activity change, negative = cytotoxicity | Potency |
| --- | --- | --- |
| O=C1/C(=C\c2cc(Cl)c(O)c(Cl)c2)SC(=S)N1Cc1ccccc1 | 27.6% [at 57.5 µM] | – |
| CC(=O)N1c2ccc(S(=O)(=O)N3CCC(C(=O)Nc4cccc(C(F)(F)F)c4)CC3)cc2CC1C (stereo not drawn) | -28.3% [at 57.5 µM] | – |
| CCc1nc2ccccc2c(C(=O)OCC(=O)Nc2ccc(NC(C)=O)cc2)c1C | 3.49% | – |
| COc1ccc(C)cc1Nc1nc(N)c2cc(OC)c(OC)cc2n1 | -4.73% | – |
| Cc1nnc(SC(C)C(=O)Nc2ccc(Cl)cn2)n1Cc1ccccc1 (stereo not drawn) | -1.27% [at 57.5 µM] | – |
| Cc1cccc(OCCCC(=O)Nc2nc3ccccc3[nH]2)c1 | -23.8% | – |
| COc1ccc(CC(N)c2csc(NC(=O)c3ccccc3OC)n2)cc1 (stereo not drawn) | 7.8% [at 57.5 µM] | – |
| COC(=O)[C@H]1C[C@H](OC(=O)NC2CC2)[C@@]2(O)CN(S(=O)(=O)c3ccc(C)cc3)CC2[C@H]1C(=O)OC (stereo partly drawn) | 1.18% | – |
| CC1=CC(C)(C)N2C(=O)C3(SCC(=O)N3c3ccc(F)cc3)c3cc(C)cc1c32 (stereo not drawn) | -24% | – |
| CC1(C)c2[nH]c3ccccc3c2C[C@H]2C(=O)N(Cc3ccccc3F)C(=O)N21 | -10.7% [at 57.5 µM] | – |
| Cn1c2c(c(=O)[nH]c1=O)C(c1cccc(O)c1)C1=C(N2)c2ccccc2C1=O (stereo not drawn) | – | 11.2 µM (active) |
| COc1ccc2nc(C)c3c(c2c1)OC(C(C)(Cl)Br)C3 (stereo not drawn) | -24.3% | – |
| O=C(N/N=C\c1cc(Br)ccc1O)c1ccc(S(=O)(=O)N2CCCCC2)cc1 | 9.4% | – |
| O=C(N/N=C(\c1ccccc1)c1ccccn1)c1ccccc1Cl | – | 7.94 µM (active) |
| CCC1(c2ccccc2)ON(c2c(Br)cccc2Br)C1=O (stereo not drawn) | – | 17.8 µM (active) |
| Brc1cnc2nc(SCc3nc4ccccc4[nH]3)[nH]c2c1 | -1.49% | – |
| CCOCCn1ccc2c(OCC(=O)Nc3ccc(OC)c(OC)c3)cccc2c1=O | -1.79% | – |
| Cc1sc2nc(CN3CCCC3)nc(N3CCC(C(N)=O)CC3)c2c1C | -6.87% [at 57.5 µM] | – |
| O=C(Cc1ccccc1)N/N=C/c1cc(Br)cc(Br)c1O | -0.659% | – |
| Cc1cc(N2CCN(C)CC2)ccc1NC(=O)c1ccc(-c2ccc(Cl)cc2)o1 | -20.4% [at 57.5 µM] | – |
| COc1ccc(Cc2nnc(N/N=C/c3ccccc3O)[nH]c2=O)cc1OC | – | 5.62 µM (active) |
| C=CCOC(=O)C1=C(C)NC(SCC)=C(C#N)C1c1ccc(Cl)cc1 (stereo not drawn) | -28.8% [at 57.5 µM] | – |
| Cc1cc(C)c2nc(NNC(=O)c3cc(-c4cccs4)nc4ccccc34)sc2c1 | -23.3% | – |
| COc1cccc(OCC(=O)Nc2cc(Cl)ccc2Oc2ccccc2)c1 | 27.8% | – |
| CCOC(=O)N(C)c1c(CC)nc2c(OCc3ccccc3OC)cccn12 | 14.1% [at 57.5 µM] | – |

| Structure (SMILES) | activity change, negative = cytotoxicity | Potency |
| --- | --- | --- |
| O=C(c1cccc(Cl)c1)c1nn(-c2ccccc2)c(=O)cc1C(F)(F)F | – | 22.4 µM (active) |
| CCN1CCN(Cc2ccc(NC(=O)c3ccc(C)c(NC(=O)c4nccnc4N)c3)cc2C(F)(F)F)CC1 | -25.1% [at 57.5 µM] | – |
| Cc1ccc(S(=O)(=O)/N=C(\Sc2ccccc2)c2ccccc2)cc1 | – | 15.8 µM (active) |
| Cn1c(SCC(=O)N/N=C/c2ccc([N+](=O)[O-])s2)nnc1-c1ccc(Cl)cc1 | – | 10 µM (active) |
| CC(C)N(C(=O)COC(=O)c1ccccc1C(=O)c1ccc(Cl)c([N+](=O)[O-])c1)C(C)C | -28.3% | – |
| COc1ccc(-c2csc(NC(=O)C3CCN(c4ncnc5sc(C)c(C)c45)CC3)n2)cc1OC | – | 8.91 µM (active) |
| COc1cc(C(=O)OC(C)C(=O)N2CCc3ccccc3C2)ccc1OCC(=O)N1CCOCC1 (stereo not drawn) | 1.48% | – |
| CCOC(=O)c1c(NC(=O)COC(=O)Cn2cnc3ccccc32)sc(C)c1C | 2.43% [at 57.5 µM] | – |
| CC(=O)Nc1ccc(Nc2c3ccccc3nc3ccccc23)cc1 | – | 8.91 µM (active) |
| COc1ccc(/C=C2\CN(Cc3ccccc3)C/C(=C\c3ccc(OC)c(O)c3)C2=O)cc1O | – | 10 µM (active) |
| COc1cc([N+](=O)[O-])cc(/C=N/NC(=O)c2ccc(NC(=O)c3ccc(C)cc3)cc2)c1O | – | 1.41 µM (active) |
| CCc1ccc(C(=O)NNC(=O)C2CCN(c3ncnc4sc(C)c(C)c34)CC2)cc1 | -11% | – |
| O=C(Nc1nc(-c2ccccn2)cs1)c1ccccc1-n1cnnn1 | – | 7.94 µM (active) |
| CC1CCN(Cc2c(C(=O)N/N=C/c3cc(Br)ccc3O)nnn2-c2nonc2N)CC1 | -14% | – |
| COc1cccc2c1C(=N)c1c(O)c3c(c(O)c1C2=O)CC(O)(C(C)=O)CC3OC1CC(N)C(O)C(C)O1 (stereo not drawn) | – | 1.26 µM (active) |
| Cc1cc(C)cc(NC(=O)CCC(=O)Nc2cc(C)on2)c1 | 16.8% | – |
| Cn1c(CO)c(-c2ccccc2)c2cc([N+](=O)[O-])ccc21 | 3.4% | – |
| COc1ccc(-c2cc(C3CCN(c4ccc(C(C)=O)cc4[N+](=O)[O-])CC3)[nH]n2)cc1 | – | 14.1 µM (active) |
| CC(OC(=O)c1cc(Br)ccc1O)C(=O)Nc1ccc(S(=O)(=O)N2CCCC2)cc1 (stereo not drawn) | – | 28.2 µM (active) |
| N#CCc1nc2ccccc2c(=O)[nH]1 | 4.06% [at 57.5 µM] | – |
| COc1ccc(OCc2cccc(C(=O)Nn3cc([N+](=O)[O-])cn3)c2)cc1 | -10.4% | – |
| OC(c1cc(F)cc(Cl)c1)c1ncc(-c2cccc(C(F)(F)F)c2)[nH]1 (stereo not drawn) | -10.7% | – |
| OCC1(CCOc2ccccc2)CCN(CC2=Cc3cc(Cl)ccc3OC2)CC1 | -22.1% [at 57.5 µM] | – |

— PubChem BioAssay AID1745849 (National Center for Advancing Translational Sciences (NCATS), 2022)
